Data from PubChem BioAssay (EPA / NIEHS).
Records with an inconclusive call do not appear. The source made the active and inactive calls. Rule for the calls: active = hit-call score of the fitted dose curve at least 0.9, where 1 is the maximum; inconclusive = response in the unintended direction; inactive = score below 0.9.

Legend:
[1] = ATG_XTT_Cytotoxicity: Cytotoxicity Assessment in the Attagene TRANS-FACTORIAL HepG2 Assay (AID 2283584)
Procedure, shortened: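 HepG2 cells transiently transfected with GAL4-UAS multiple reporter units, dosed 24 h; cytotoxicity read by XTT as loss of signal versus DMSO baseline.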

[2] = molecular target: Cellular tumor antigen p53 (Homo sapiens) (UniProt P04637); assay: TOX21_p53_BLA_p2_ratio: Tox21 HCT-116 p53 Agonism Beta-lactamase Assay, Ratio, Phase 2 (AID 2283592)
Procedure, shortened: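 First, HCT116 reporter cells settle for 5 h at 37C. Next, DMSO compound solutions are pinned in (217-fold dilution) and left 16 h. Finally, CCF4-AM substrate is loaded 2 h at room temperature and the 460/530 nm ratio read.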

[3] = molecular target: Cellular tumor antigen p53 (Homo sapiens) (UniProt P04637); assay: TOX21_p53_BLA_p3_ratio: Tox21 HCT-116 p53 Agonism Beta-lactamase Assay, Ratio, Phase 3 (AID 2283596)
Procedure, shortened: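 Cells were seeded at 4000/well, rested 5 h at 37C, then dosed with DMSO compound solutions (217-fold dilution) for 16 h. CCF4-AM substrate was loaded for 2 h at room temperature, and the 460/530 nm emission ratio was fitted for gain of signal versus DMSO.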

[4] = molecular target: Cellular tumor antigen p53 (Homo sapiens) (UniProt P04637); assay: TOX21_p53_BLA_p5_ratio: Tox21 HCT-116 p53 Agonism Beta-lactamase Assay, Ratio, Phase 5 (AID 2283599)
Procedure, shortened: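 HCT-116 p53-bla cells (4000/well) plated 5 h, dosed with compound (217-fold DMSO dilution) for 16 h at 37 C; CCF4-AM substrate 2 h at room temperature. Activity is the 460/530 nm emission ratio (405 nm excitation), fitted in gain-of-signal direction versus DMSO.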

[5] = TOX21_p53_BLA_p5_viability: Viability Assessment in the Tox21 HCT-116 p53 Agonism Beta-lactamase Assay, Phase 5 (AID 2283600)
Procedure, shortened: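 Decreased CellTiter-Glo luminescence denotes lost viability. Exposure: 16 h at 37C, 5% CO2, with compounds from DMSO stocks diluted 217-fold in wells of 4000 cells.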

[6] = molecular target: Cellular tumor antigen p53 (Homo sapiens) (UniProt P04637); assay: TOX21_p53_BLA_p4_ratio: Tox21 HCT-116 p53 Agonism Beta-lactamase Assay, Ratio, Phase 4 (AID 2283601)
Procedure, shortened: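 HCT-116 p53 beta-lactamase reporter cells (4000/well) preincubated 5 h, then compound (217-fold dilution of DMSO stock) for 16 h at 37C. CCF4-AM substrate added 2 h at room temperature; 460/530 nm emission ratio fitted upward versus DMSO.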

[7] = TOX21_p53_BLA_p4_viability: Viability Assessment in the Tox21 HCT-116 p53 Agonism Beta-lactamase Assay, Phase 4 (AID 2283597);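 note: hits lower the luminescence signal meaning cytotoxicity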
Procedure, shortened: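 4000 HCT116 cells per well; 5 h attachment; compounds from DMSO, 217-fold dilution; 16 h at 37C. Then CCF4-AM, 2 h RT, followed by CellTiter-Glo, 30 min RT, luminescence. Decrease = cytotoxicity.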

[8] = TOX21_p53_BLA_p3_viability: Viability Assessment in the Tox21 HCT-116 p53 Agonism Beta-lactamase Assay, Phase 3 (AID 2283593);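 note: cells exposed to compound for 16 h before reading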
Procedure, shortened: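 HCT116 cells, 4000/well, dosed 5 h after plating by pin transfer (217-fold dilution from DMSO stock) and incubated 16 h at 37C, 5% CO2. Viability read as ATP luminescence with CellTiter-Glo after 30 min at room temperature.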

Cellular tumor antigen p53 (Homo sapiens), sequence (P04637 whole entry, looked up): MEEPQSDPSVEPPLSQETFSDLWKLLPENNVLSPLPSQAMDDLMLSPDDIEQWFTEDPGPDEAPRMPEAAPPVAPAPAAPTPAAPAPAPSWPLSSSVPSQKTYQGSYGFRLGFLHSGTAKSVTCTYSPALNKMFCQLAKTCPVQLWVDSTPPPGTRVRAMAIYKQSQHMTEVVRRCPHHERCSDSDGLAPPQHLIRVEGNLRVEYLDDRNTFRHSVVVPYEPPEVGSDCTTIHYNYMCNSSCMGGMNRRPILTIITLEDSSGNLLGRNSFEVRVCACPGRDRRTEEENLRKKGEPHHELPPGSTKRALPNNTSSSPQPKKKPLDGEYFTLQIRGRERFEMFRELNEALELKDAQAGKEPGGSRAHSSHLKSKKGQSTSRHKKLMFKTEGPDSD

Compound | outcome [1] | outcome [2] | outcome [3] | outcome [4] | outcome [5] | outcome [6] | outcome [7] | outcome [8] | AC50 [4] | AC50 [6]
C=C(C)[C@@H]1CCC2=CC(=O)C[C@@H](C)[C@]2(C)C1 | inactive | inactive | inactive | inactive | inactive | inactive | – | – | – | –
OCCCCCO | inactive | inactive | inactive | inactive | – | inactive | – | – | – | –
CC(C)=CCCC(C)CC=O (stereo unspecified) | inactive | inactive | inactive | inactive | – | inactive | – | – | – | –
CCCCO | inactive | inactive | inactive | inactive | inactive | inactive | inactive | – | – | –
CCO[Si](CCCS)(OCC)OCC | inactive | – | – | inactive | – | – | – | inactive | – | –
O=C(O)c1cn(-c2ccc(F)cc2)c2cc(N3CCNCC3)c(F)cc2c1=O | inactive | inactive | inactive | inactive | – | inactive | – | inactive | – | –
Sc1nc(S)nc(S)n1 | inactive | – | inactive | inactive | – | inactive | – | inactive | – | –
O=c1cc(-c2ccccc2)oc2cc(O)cc(O)c12 | inactive | – | inactive | – | inactive | – | – | inactive | 22.3 µM (active) | 46.1 µM (active)
CC1(C)C(=O)N(Br)C(=O)N1Cl | inactive | inactive | – | inactive | – | – | inactive | inactive | – | –
CCCCCCCCC=O | inactive | – | inactive | – | inactive | – | inactive | – | – | –
O=C1CCCCCCCCCCOCCCCO1 | inactive | inactive | inactive | inactive | inactive | inactive | inactive | – | – | –
CC1=CCC2C(C1)C2(C)C (stereo unspecified) | inactive | inactive | inactive | inactive | inactive | inactive | – | – | – | –
CC(C)(C)C(=O)c1ccccc1 | inactive | inactive | inactive | inactive | inactive | inactive | – | inactive | – | –
CCCCCCOC(=O)CCCCC | inactive | inactive | inactive | inactive | – | inactive | – | inactive | – | –
CCCCCCCCCCCCSC | inactive | inactive | – | inactive | inactive | inactive | inactive | inactive | – | –
CCC(C)(O)CCC=C(C)C (stereo unspecified) | inactive | inactive | inactive | inactive | inactive | inactive | inactive | – | – | –
Clc1ccc(Cl)c(Cl)c1Cl | inactive | inactive | inactive | inactive | inactive | – | inactive | – | – | 0.000436 µM (active)
NNc1nc(-c2ccc(N)cc2)cs1 | inactive | inactive | inactive | inactive | inactive | inactive | inactive | – | – | –
O=Cc1ccc(Cl)c([N+](=O)[O-])c1 | inactive | inactive | inactive | inactive | – | inactive | inactive | – | – | –
C=COCCOCCOCCOC=C | inactive | inactive | inactive | inactive | inactive | inactive | – | – | – | –
CCCCCCCCCOC(C)=O | inactive | inactive | inactive | inactive | inactive | inactive | inactive | – | – | –
COc1ccc(O)cc1 | inactive | inactive | – | inactive | – | inactive | inactive | inactive | – | –
COc1ccc(OC)c(OC)c1 | inactive | – | inactive | inactive | inactive | inactive | – | inactive | – | –
C=C[Si](OCC)(OCC)OCC | inactive | – | – | – | – | inactive | – | inactive | – | –
OC[C@H]1O[C@H](O[C@]2(CCl)O[C@H](CCl)[C@@H](O)[C@@H]2O)[C@H](O)[C@@H](O)[C@H]1Cl | inactive | inactive | inactive | inactive | inactive | inactive | – | inactive | – | –
CC[C@]12CCCN3CCc4c(n(c5ccccc45)[C@@](O)(C(=O)OC)C1)[C@@H]32 | inactive | inactive | inactive | inactive | – | inactive | – | – | – | –
CCCc1ccccc1O | inactive | inactive | inactive | inactive | – | inactive | – | inactive | – | –
CCCCCCCCCCCCCCCC(=O)OC[C@H](O)[C@H]1OC(=O)C(O)=C1O | inactive | inactive | inactive | – | inactive | inactive | – | inactive | – | –
CCCCCC(CO)CCC (stereo unspecified) | inactive | inactive | inactive | inactive | inactive | inactive | inactive | – | – | –
